# High-throughput results as filed in PubChem.
# Rows were chosen to be rich in hits. Some 21% of all compounds tested hit in one or more screens of this group.
# Pf growth 96h – P. falciparum growth inhibition at 96 hour, primary screen for plastid delayed-death inhibitors. P. falciparum luciferase reporter growth, 96 h. Potency, µM (doses to about 28.7 µM), without a hit: at the top dose activity change, negative = inhibition, most hits filed as inhibitors. 320,000 compounds, 6.9% hits. AID 504834; further: potency means the concentration at half of the fitted maximal effect; on the % scale 0 is the no-effect control and ±100 the full control effect
#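 P. falciparum expressing integrated firefly luciferase, in erythrocytes at 2% hematocrit, 0.05% parasitemia, incubated with compounds 96 h at 37 C, 5% CO2. Growth inhibition read as loss of luminescence; two-generation exposure targets delayed-death apicoplast inhibitors.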
# Pf growth 48h – P. falciparum growth inhibition at 48 hours (one generation); 310,000 compounds, 5.9% hits; P. falciparum luciferase growth in erythrocytes, 48 h; Potency, µM (titrated, usually from 28.7 µM), inactives show at the top dose activity change, negative = inhibition, usual class: inhibitors; further: potency means the concentration at half of the fitted maximal effect; on the % scale 0 is the no-effect control and ±100 the full control effect
#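 Read-out is firefly luciferase luminescence from an integrated reporter in P. falciparum, so falling signal marks reduced parasite growth. Infected erythrocytes were at 2% hematocrit and 0.1% parasitemia (final) in Albumax-supplemented RPMI 1640.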
# HCV inh – blocks hepatitis C virus | Huh7.5.1 HCVcc-Cre infection, luciferase reporter, 44 h | Potency, µM (series often up to 41.8 µM), for the others: at the top dose activity change, negative = inhibition, hits mostly inhibitors | 340,000 compounds, 3.4% hits | AID 651820; further: potency means the concentration at half of the fitted maximal effect; on the % scale 0 is the no-effect control and ±100 the full control effect
#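 Infectious HCV cell culture screen: compound-treated cells (1,000/well, pre-plated 4 h) are infected with HCVcc-Cre at roughly 0.5 moi and grown 44 h. Infection is quantified by luciferase signal after 15 min substrate incubation at room temperature.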
# CHX counter – counter-screen hit for Shiga toxin inhibitors, cycloheximide; 300,000 compounds, 12% hits; cell reporter, cycloheximide protein synthesis inhibition counterscreen; AID 2314; max response, %; in the data active means max response mostly above about 13%, no sharp cut-off; inactive means mostly below about 14%; further: read at 38.3 µM for the half of the compounds with a filed dose; 0% is about no effect
# Shiga inhibitor – Shiga toxin inhibition. 290,000 compounds, 9.2% hits. AID 2315. Vero cells, Shiga toxin protein synthesis inhibition reporter. inhibition, % at 38.7 µM; in the data active means inhibition mostly above about 28%, no sharp cut-off; inactive means mostly below about 43%; further: 0% is about no effect
# AMA1 RON2 block – AMA1-RON2 (P. falciparum) interaction inhibition; AlphaScreen AMA1-biotinylated RON2 peptide binding; Potency, µM (top dose mostly 58.2 µM), for the others: top-dose activity change, negative = inhibition, actives largely listed as inhibitors; 360,000 compounds, 0.2% hits;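 further: potency means the concentration at half of the fitted maximal effect; 0% = vehicle wells and -100% = peptide control; nearly all actives have a fitted effect of over 45% in size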
#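 AMA1 (3D7) with his tag at 25 nM final met compounds first, then biotinylated RON2 peptide at 25 nM; detection used donor plus acceptor beads, 10 µg/mL apiece, read by AlphaScreen after 30 min at room temperature.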
# Active calls of the source: *; ? = inconclusive; . = no result given; [ ] = remark or other dose. Unless noted, the call rests on the fitted dose curve; in most records, active means well fitted curve in the direction sought with a large enough effect; inconclusive means small, poorly fitted or top-dose-only effect, or another doubt; inactive means no such curve, though single readings can be large; an effect the other way counts as inactive or inconclusive.
SMILES,Pf growth 96h,Pf growth 48h,HCV inh,CHX counter,Shiga inhibitor,AMA1 RON2 block
CCCCc1ccc(NC(=S)N2CCN(C)CC2)cc1,?,-11%,-17%,20*,25,0%
Nc1nc(/C(=C/CC(=O)O)C(=O)NC2C(=O)N3C(C(=O)O)=CCSC23)cs1 (centres undefined),-5%,-3%,.,.,.,.
Cc1[nH]n2c(=O)c3c(nc2c1-c1ccccc1)CCCC3,-13%,?,-15%,-3,26,-9%
COC(=O)N/N=C/c1ccc(-c2cc(Cl)cc(Cl)c2)o1,?,?,-24%,-6,-3,-11%
O=C1/C(=C\c2cccc(O)c2O)SC(=S)N1Cc1ccccc1,?,?,25µM*,-1,-1,-6%
Cc1ccc2nc(C)cc(C(=O)NC3CCCCCC3)c2c1,.,.,9%,.,.,9%
CSc1oc(-c2ccccc2)nc1S(=O)(=O)c1ccc(F)cc1,.,-22%,-8%,-3,-5,4%
COCCNC(=S)N/N=C1\CC(C)CC(C)(C)C1 (centres undefined),4.7µM*,?,9%,-2,-12,16%
CCN(CC)S(=O)(=O)c1cccc(C(=O)NC(C(=O)Nc2nnc(C3CC3)s2)C(C)C)c1 (centres undefined),8.3µM*,?,-20%,7,3,51%
Cc1ccc(-c2cc(C(=O)Nc3cccnc3)c3ccccc3n2)s1,?,2.6µM*,6%,10,-1,31%
CC(C)OCCCn1c(-c2ccc(Br)cc2)c[nH]c1=S,1%,?,-3%,-1,-12,11%
CN(Cc1ccccc1)C(=O)c1[nH]cnc1C(=O)Nc1ccccc1F,.,.,.,.,.,-7%
COCCN1C(=O)N(c2cccc(OC)c2)C(=O)C1CC(=O)Nc1cccc(F)c1 (centres undefined),4.1µM*,-1%,0%,-1,-3,-13%
CCn1nnnc1NC(=O)c1cc(Cl)c(OC)c(Cl)c1,?,10%,-10%,-1,14,32%
Cc1nn(C)c(C)c1C(C)NC(=O)c1cc(COc2cncc(Cl)c2)on1 (centres undefined),-1%,?,-18%,15,-11,-1%
CCOc1ccc(C(=O)OC(C)CN2CCN(C)CC2)cc1 (centres undefined),13%,.,1.8µM*,5,-4,-4%
O=C(Nc1nc2n(n1)C(c1ccccc1)C=C(c1ccccc1)N2)c1ccco1 (centres undefined),?,8.3µM*,-4%,-5,23,96%
O=C(COC(=O)COc1ccc(Br)cc1)NCc1ccccc1,30%,-4%,24%,.,.,-8%
NC(=S)NNC(=O)c1cccc(Br)c1,39%,-17%,.,14,-4,.
CCOc1ccc(OCCC(=O)OCC(=O)N2CCN(S(=O)(=O)c3ccc(Cl)cc3)CC2)cc1,-3%,-21%,4%,35*,54*,-4%
Cc1ccccc1C(=O)Nc1nnc(SCC(=O)NC2CC2)s1,?,179%,3%,30*,64*,-7%
CC(C)(C)C1CCc2[nH]c3ccccc3c(=O)c2C1 (centres undefined),?,0.52µM*,-4%,13,9,-2%
